PubChem BioAssay (EPA / NIEHS)
Active and inactive are the calls of the source. Rule for the calls: active = hit-call score of the fitted dose curve at least 0.9, where 1 is the maximum; inactive = score below 0.9.

Columns and labels:
[1] = ATG_NFI_CIS: Attagene CIS-FACTORIAL HepG2 Assay for human Nuclear Factor I (NFI) (AID 2282989); conditions: HepG2 cis-regulatory reporter, NFI response element transcription; actives raise or lower the signal
In short: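 Reporter transcription driven by endogenous transcription factors in HepG2 cells; 24 h treatment. Quantitation by labelled RT-PCR fragments on capillary electrophoresis, gain- or loss-of-signal relative to DMSO.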

[2] = target: Myc proto-oncogene protein (Homo sapiens) (UniProt P01106); assay: ATG_Myc_CIS: Attagene CIS-FACTORIAL HepG2 Assay for human Myelocytomatosis (Myc) Proto-Oncogene Transcription Factor (AID 2282990); conditions: HepG2, Attagene cis-reporter transcription factor activity; actives raise or lower the signal
In short: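 Multiplexed cis-reporter transcription in HepG2 cells after 24 h chemical treatment. Reporter mRNA measured by RT-PCR and capillary electrophoresis fluorescence; activity fitted bidirectionally against DMSO control.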

[3] = ATG_NRF2_ARE_CIS: Attagene CIS-FACTORIAL HepG2 Assay for human Nuclear Factor Erythroid 2 Related Factor 2 (NFR2) response to Antioxidant Response Elements (ARE) (AID 2282992); conditions: HepG2 Attagene ARE/NRF2 reporter, transcription factor activity; actives raise or lower the signal
In short: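 Transient MRTU transfection of HepG2; 24 h compound exposure; TriZol RNA, RT with oligo(dT), PCR, 6-FAM primer extension, HpaI cut, CE. Bidirectional fit vs DMSO.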

[4] = ATG_Oct_MLP_CIS: Attagene CIS-FACTORIAL HepG2 Assay for human Octamer-Binding Transcription Factor (Oct) (AID 2282993); conditions: HepG2 Attagene cis-factorial Oct reporter, mRNA; actives raise or lower the signal
In short: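 Transfected HepG2 cells, 24 h treatment. Reporter mRNA quantified by RT-PCR–capillary electrophoresis; bidirectional fitting against DMSO.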

[5] = target: Cellular tumor antigen p53 (Homo sapiens) (UniProt P04637); assay: ATG_p53_CIS: Attagene CIS-FACTORIAL HepG2 Assay for human p53 Transcription Factor (AID 2282994); conditions: HepG2 p53 cis-element reporter, Attagene mRNA; actives raise or lower the signal
In short: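 HepG2, transient MRTU transfection (cis promoter elements, endogenous TFs); 24 h dosing; RNA isolation, RT-PCR, 6-FAM primer extension, HpaI digest, CE fluorescence; bidirectional fit vs DMSO.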

[6] = BSK_3C_TissueFactor: BioMAP Diversity Plus: 3C Assay for Tissue Factor Biomarker Activity (AID 2282997); conditions: BioMAP 3C HUVEC, tissue factor biomarker readout; actives raise or lower the signal
In short: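 HUVEC were treated 24 h, then surface tissue factor measured by ELISA and fitted bidirectionally against DMSO. Parallel SRB total-protein staining assessed overt cytotoxicity at the same time point.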

[7] = BSK_3C_uPAR: BioMAP Diversity Plus: 3C Assay for Urokinase-type plasminogen activator receptor (uPAR) Biomarker Activity (AID 2282998); conditions: BioMAP 3C HUVEC, uPAR biomarker ELISA; actives raise or lower the signal
In short: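 Readout: ELISA for surface uPAR. System: human umbilical vein endothelial primary cells, 24 h after chemical exposure. Analysis: bidirectional fit, DMSO baseline.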

[8] = BSK_3C_VCAM1: BioMAP Diversity Plus: 3C Assay for Vascular cell adhesion molecule 1 (VCAM1) Biomarker Activity (AID 2282999); conditions: BioMAP 3C HUVEC, VCAM1 ELISA, cytokine-stimulated; actives raise or lower the signal
In short: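 Human umbilical vein endothelial cells were dosed with compound for 24 h, after which cell-surface VCAM-1 was quantified by ELISA. Bidirectional curve fitting used DMSO as negative control and activity baseline.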

[9] = BSK_4H_Eotaxin3: BioMAP Diversity Plus: 4H Assay for Eotaxin 3 Biomarker Activity (AID 2283000); conditions: primary human endothelial cells (HUVEC); actives raise or lower the signal
In short: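 Eotaxin-3 (CCL26) levels were measured by ELISA in HUVEC primary cultures 24 h post-dosing. Gain or loss of signal was fitted in both directions, with DMSO serving as baseline and negative control.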

Measured: AC50

Chain of Myc proto-oncogene protein (Homo sapiens) (P01106 whole entry, looked up): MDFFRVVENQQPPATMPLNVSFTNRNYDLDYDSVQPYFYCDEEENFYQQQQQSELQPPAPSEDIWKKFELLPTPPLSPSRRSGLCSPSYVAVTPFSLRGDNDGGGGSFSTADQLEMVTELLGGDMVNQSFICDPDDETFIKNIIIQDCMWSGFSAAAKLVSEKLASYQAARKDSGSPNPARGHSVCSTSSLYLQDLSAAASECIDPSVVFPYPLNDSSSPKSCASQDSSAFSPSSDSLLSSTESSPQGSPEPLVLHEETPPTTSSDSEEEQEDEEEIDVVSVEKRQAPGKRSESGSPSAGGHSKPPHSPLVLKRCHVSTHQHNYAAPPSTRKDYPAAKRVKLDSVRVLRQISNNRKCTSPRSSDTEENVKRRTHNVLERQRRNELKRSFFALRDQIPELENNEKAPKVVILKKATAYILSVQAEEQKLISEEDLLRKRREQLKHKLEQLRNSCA
Chain of Cellular tumor antigen p53 (Homo sapiens) (P04637 whole entry, looked up): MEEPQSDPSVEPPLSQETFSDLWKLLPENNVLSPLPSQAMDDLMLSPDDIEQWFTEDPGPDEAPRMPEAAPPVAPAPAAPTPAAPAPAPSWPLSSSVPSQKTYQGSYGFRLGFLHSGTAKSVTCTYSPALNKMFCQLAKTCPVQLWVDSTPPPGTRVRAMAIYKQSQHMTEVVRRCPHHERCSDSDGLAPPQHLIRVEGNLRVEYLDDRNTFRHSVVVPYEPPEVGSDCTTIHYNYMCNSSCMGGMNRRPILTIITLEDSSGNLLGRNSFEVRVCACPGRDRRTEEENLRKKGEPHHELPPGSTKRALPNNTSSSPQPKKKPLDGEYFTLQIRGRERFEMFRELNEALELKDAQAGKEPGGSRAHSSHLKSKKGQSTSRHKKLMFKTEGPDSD

C=C(CC(=O)O)C(=O)O
inactive: [1] | [2] | [3] | [4] | [5]

COC(=O)C=C(C)CCC=C(C)C
inactive: [1] | [2] | [4] | [5]
active: [3] 36.1 µM

Cc1[nH]c(=O)c(C#N)cc1-c1ccncc1
inactive: [1] | [2] | [3] | [4] | [5]

CCCC(C)C(O)CC (stereo not drawn)
inactive: [1] | [2] | [3] | [4] | [5]

CC1(C)COCN1
inactive: [1] | [2] | [3] | [4] | [5]

CCCCCCCC(=O)OCCCCCC
inactive: [1] | [2] | [3] | [4] | [5]

COc1cc([C@@H]2c3cc4c(cc3[C@@H](O[C@@H]3O[C@@H]5CO[C@@H](C)O[C@H]5[C@H](O)[C@H]3O)[C@H]3COC(=O)[C@H]23)OCO4)cc(OC)c1O
inactive: [1] | [2] | [3] | [4] | [5]

Cc1ccc(C)o1
inactive: [1] | [2] | [3] | [4] | [5]

CCCCCC(=O)CC
inactive: [1] | [2] | [3] | [4] | [5]

C=CC(=O)OCCCC
inactive: [1] | [2] | [3] | [4] | [5]

OC[C@H]1O[C@@H](Oc2ccc(O)cc2)[C@H](O)[C@@H](O)[C@@H]1O
inactive: [1] | [2] | [3] | [4] | [5]

Cc1ccc(N)c(S(=O)(=O)O)c1
inactive: [1] | [2] | [3] | [4] | [5]

CC=Cc1ccc(OCC)c(O)c1
inactive: all assays above

CCCCCC(C)=O
inactive: [1] | [2] | [3] | [4] | [5]

CCC(C)c1cc([N+](=O)[O-])cc([N+](=O)[O-])c1OC(=O)OC(C)C (stereo not drawn)
inactive: [2] | [4]
active: [1] 24.5 µM | [3] 5.1 µM | [5] 25 µM | [6] 9.93 µM | [7] 11.3 µM | [8] 19.4 µM | [9] 8.5 µM
